The values that follow come from PubChem BioAssay (EPA / NIEHS).

Test [1] can be described thus: ATG_PBREM_CIS: Attagene CIS-FACTORIAL HepG2 Assay for human Phenobarbital-responsive Enhancer Module (PBREM) (AID 2282955). Particulars: HepG2 PBREM cis-reporter, Attagene multiplexed transcription; actives raise or lower the signal. An outline of the steps:
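Multiplexed cis-reporter readout in human hepatoma HepG2 cells; PBREM-regulated transcript quantified after 24 h exposure by fluorescent RT-PCR fragment analysis. Signal changes up or down fitted relative to DMSO.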

Test [2] is described as follows: ATG_PXRE_CIS: Attagene CIS-FACTORIAL HepG2 Assay for human Pregnane X Receptor Element (PXRE) (AID 2282957). To be noted: HepG2 Attagene CIS-FACTORIAL PXRE reporter, mRNA; actives raise or lower the signal. An outline of the steps: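 Multiplexed cis-reporter assay in transiently transfected human HepG2 cells; 24 h chemical exposure. Reporter transcripts quantified by RT-PCR with fluorescent labeling and capillary electrophoresis.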

Test [3] in a line: ATG_PPRE_CIS: Attagene CIS-FACTORIAL HepG2 Assay for human Peroxisome Proliferator-activated Response Element (PPRE) (AID 2282958). To be noted: HepG2 PPRE cis-element reporter, Attagene transcription factor profiling; actives raise or lower the signal. An outline of the steps: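 DMSO served as negative control and baseline for bidirectional curve fitting. Signal came from PPRE-regulated reporter mRNA in HepG2 cells, measured 24 h post-dosing by RT-PCR, 6-FAM primer extension and capillary electrophoresis.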

Test [4] in a line: ATG_Sox_CIS: Attagene CIS-FACTORIAL HepG2 Assay for human SRY-box transcription factor (SOX) (AID 2282960). To be noted: HepG2 Attagene cis-factorial SOX reporter, mRNA; actives raise or lower the signal. An outline of the steps:
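Fluorescence-labelled cDNA fragments from reporter transcripts, sized by CE, give the signal. Cells: HepG2, transiently transfected with cis-regulated reporter units. Exposure 24 h; DMSO negative control; bidirectional curve fitting.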

The target in test [5] is Transcription factor Sp1 (Homo sapiens) (UniProt P08047). The test is described as follows: ATG_Sp1_CIS: Attagene CIS-FACTORIAL HepG2 Assay for human Specificity Protein 1 (Sp1) (AID 2282961). To be noted: HepG2 Sp1 cis-reporter transcription, actives raise or lower the signal. An outline of the steps:
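Chemicals are dosed onto HepG2 cells transfected with multiple cis-promoter reporter constructs, and after 24 h reporter RNA is reverse-transcribed, PCR-amplified and resolved by capillary electrophoresis for fluorescence quantitation; activity is scored up or down against DMSO.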

The nature of test [6]: ATG_SREBP_CIS: Attagene CIS-FACTORIAL HepG2 Assay for human Sterol Regulatory Element Binding (SREBP) (AID 2282962). Particulars: HepG2 Attagene cis-factorial SREBP reporter, mRNA; actives raise or lower the signal. An outline of the steps:
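HepG2 cells transiently transfected with multiplexed cis-element reporter units report endogenous transcription factor activity. After 24 h of chemical exposure, reporter mRNA was quantified by RT-PCR, 6-FAM labelling, HpaI digestion and capillary electrophoresis; bidirectional fits used DMSO as baseline.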

Test [7] deals with Signal transducer and activator of transcription 3 (Homo sapiens) (UniProt P40763). The test can be described thus: ATG_STAT3_CIS: Attagene CIS-FACTORIAL HepG2 Assay for human Signal Transducer and Activator of Transcription 3 (STAT3) (AID 2282963). Particulars: HepG2, Attagene cis-factorial STAT3 reporter transcription; actives raise or lower the signal. An outline of the steps: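 After a 24 h compound incubation, total RNA from MRTU-transfected HepG2 cells was converted to cDNA and reporter sequences PCR-amplified, labelled and profiled by capillary electrophoresis. Gain and loss of signal were referenced to DMSO.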

The nature of test [8]: ATG_TCF_b_cat_CIS: Attagene CIS-FACTORIAL HepG2 Assay for human T-Cell-Factor with beta-catenin (TCF/b-cat) (AID 2282965). Particulars: HepG2 TCF/beta-catenin cis-reporter transcription, actives raise or lower the signal. An outline of the steps:
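Endogenous transcription factor activity is captured through cis-promoter reporter constructs transiently introduced into human HepG2 liver cells. Induced reporter mRNA is measured after 24 h and fitted bidirectionally relative to DMSO.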

Test [9] is described as follows: ATG_TAL_CIS: Attagene CIS-FACTORIAL HepG2 Assay for human TAL Basal Promoter (AID 2282966).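 Also: background control endpoint measuring basal TAL promoter reporter mRNA not a specific factor.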 Particulars: HepG2 Attagene cis-factorial TAL promoter reporter; actives raise or lower the signal. An outline of the steps:
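Steps: transfect HepG2 with multiple reporter transcription units; dose 24 h; isolate RNA, reverse-transcribe, PCR-amplify, label with 6-FAM, digest with HpaI; resolve by capillary electrophoresis. Bidirectional fitting against DMSO baseline.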

Test [10] in a line: ATG_TGFb_CIS: Attagene CIS-FACTORIAL HepG2 Assay for human Transforming Growth Factor (TGF) (AID 2282967). Particulars: HepG2 Attagene CIS TGFb reporter, mRNA transcription; actives raise or lower the signal. An outline of the steps: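 Cells were dosed for 24 hours, after which total RNA was reverse-transcribed and reporter sequences amplified, labeled and sized by capillary electrophoresis. Activity was fitted in both directions against DMSO.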

Test [11] can be described thus: ATG_VDRE_CIS: Attagene CIS-FACTORIAL HepG2 Assay for human Vitamin D Receptor Element (VDRE) (AID 2282968). To be noted: HepG2 VDRE cis-reporter transcription, actives raise or lower the signal. An outline of the steps: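 In transiently transfected HepG2 liver cells, gain or loss of reporter mRNA after 24 h exposure is scored relative to DMSO, using fluorescence detection by capillary electrophoresis of RT-PCR products.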

The target of test [12] is Estrogen receptor (Homo sapiens) (UniProt P03372). The test can be described thus: ATG_ERa_TRANS: Attagene TRANS-FACTORIAL HepG2 Assay for human Estrogen Receptor alpha (ERa) (AID 2282970; active = hit-call score of the fitted dose curve at least 0.9, where 1 is the maximum). To be noted: HepG2 Attagene TRANS ERa GAL4 reporter, mRNA. An outline of the steps:
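Multiplexed cell-based reporter format in HepG2: chimeric ERa-Gal4 protein drives GAL4-UAS reporter transcription. Fluorescent reporter mRNA quantified by capillary electrophoresis 24 hours after dosing; endpoint fitted as signal gain against DMSO.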

The target in test [13] is X-box-binding protein 1 (Homo sapiens) (UniProt P17861). The test is described as follows: ATG_Xbp1_CIS: Attagene CIS-FACTORIAL HepG2 Assay for human X-box Binding Protein 1 (XBP1) (AID 2282972). To be noted: HepG2 XBP1 cis-element reporter, Attagene multiplex; actives raise or lower the signal. An outline of the steps:
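HepG2 cells transiently transfected with cis-regulated multiple reporter transcription units; endogenous transcription factor activity measured 24 hours after chemical dosing. Reporter mRNA quantified by RT-PCR, 6-FAM primer extension, HpaI digestion and capillary electrophoresis; bidirectional fitting versus DMSO.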

The nature of test [14]: ATG_GAL4_TRANS: Attagene TRANS-FACTORIAL HepG2 Assay for GAL4 (Internal Marker) (AID 2282976; active = hit-call score of the fitted dose curve at least 0.9, where 1 is the maximum). To be noted: HepG2 Attagene TRANS GAL4 internal marker reporter. An outline of the steps:
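Liver HepG2 line bearing multiplexed GAL4-UAS reporter constructs; 24 h chemical treatment. Transcripts were quantified as fluorescent fragments on capillary electrophoresis after RT-PCR and HpaI cut, with activity fitted upward from DMSO.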

Test [15] concerns the target Paired box protein Pax-6 (Homo sapiens) (UniProt P26367). The test can be described thus: ATG_Pax6_CIS: Attagene CIS-FACTORIAL HepG2 Assay for human Paired Box 6 (PAX6) (AID 2282956). To be noted: HepG2 CIS-FACTORIAL PAX6 reporter transcription, RNA readout; actives raise or lower the signal. An outline of the steps:
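HepG2 cells transiently transfected with multiplexed cis-promoter reporter units (endogenous TF activity) were dosed for 24 h. Reporter mRNA was quantified by RT-PCR, 6-FAM labeling, HpaI digestion and capillary electrophoresis; bidirectional fitting versus DMSO baseline.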

Test [16] addresses Steroid hormone receptor ERR1 (Homo sapiens) (UniProt P11474). The test can be described thus: ATG_ERRa_TRANS: Attagene TRANS-FACTORIAL HepG2 Assay for human Estrogen-Related Receptor alpha (ERRa) (AID 2282971; active = hit-call score of the fitted dose curve at least 0.9, where 1 is the maximum). Particulars: HepG2 Attagene TRANS reporter, ERRa transactivation. An outline of the steps: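 Signal gain relative to DMSO for an ERRa-Gal4 chimeric receptor, read as reporter mRNA by RT-PCR/capillary electrophoresis. Human HepG2 liver cells, transient multiplex reporter transfection, 24 h chemical exposure.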

Test [17] is described as follows: ATG_RORE_CIS: Attagene CIS-FACTORIAL HepG2 Assay for human RAR-related Orphan Receptor Element (RORE) (AID 2282959). Particulars: HepG2 Attagene cis-factorial RORE reporter, mRNA; actives raise or lower the signal. An outline of the steps:
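Transfect HepG2 with MRTUs; treat 24 h; extract RNA; RT with oligo(dT); PCR with reporter-specific primers; 6-FAM primer extension; HpaI digest 2 h at 37 C; capillary electrophoresis. Fit vs DMSO, bidirectional.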

Test [18] is described as follows: ATG_TA_CIS: Attagene CIS-FACTORIAL HepG2 Assay for human TA Basal Promoter (AID 2282964). Particulars: HepG2 Attagene CIS-factorial TA basal promoter reporter; actives raise or lower the signal. An outline of the steps:
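Steps: transfect HepG2 with MRTUs; dose 24 h; isolate RNA, DNase-treat, reverse-transcribe; PCR and FAM-label reporter cDNA; digest with HpaI 2h at 37 C; run capillary electrophoresis. Activity fitted both directions against DMSO.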

Test [19] is described as follows: ATG_M_19_TRANS: Attagene TRANS-FACTORIAL HepG2 Assay for M19 Transcription Factor (Internal Marker) (AID 2282974; active = hit-call score of the fitted dose curve at least 0.9, where 1 is the maximum). To be noted: HepG2 Attagene TRANS-FACTORIAL M19 internal marker reporter. An outline of the steps: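 Multiplexed TRANS format: HepG2 liver cells bearing transient GAL4-UAS reporter units, chemical treatment 24 h, reporter transcripts quantified by RT-PCR plus capillary electrophoresis. DMSO defines baseline.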

The target in test [20] is Nuclear receptor subfamily 1 group I member 3 (Homo sapiens) (UniProt Q14994). The test is described as follows: ATG_CAR_TRANS: Attagene TRANS-FACTORIAL HepG2 Assay for human Constitutive Androstane Receptor (CAR) (AID 2282969; active = hit-call score of the fitted dose curve at least 0.9, where 1 is the maximum;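 also: activators raise reporter mRNA above DMSO so AC50 marks induction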). Particulars: HepG2 Attagene TRANS-FACTORIAL CAR reporter. An outline of the steps: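 Readout is reporter mRNA induction, quantified by fluorescent primer extension and capillary electrophoresis after RT-PCR. Cells were HepG2 transiently carrying chimeric NR-Gal4 constructs with GAL4-UAS reporters, treated for 24 h; activity scored upward from DMSO.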

Results filed as inconclusive are left out. Activity calls are given as the source filed them. The calls were made as follows, unless noted: active = hit-call score of the fitted dose curve at least 0.9, where 1 is the maximum; inactive = score below 0.9.

Usually AC50 stands for the concentration at which the activity in the assay is half-maximal.

Sequence of Estrogen receptor (Homo sapiens) (P03372 whole entry, looked up, the tested form may be a part): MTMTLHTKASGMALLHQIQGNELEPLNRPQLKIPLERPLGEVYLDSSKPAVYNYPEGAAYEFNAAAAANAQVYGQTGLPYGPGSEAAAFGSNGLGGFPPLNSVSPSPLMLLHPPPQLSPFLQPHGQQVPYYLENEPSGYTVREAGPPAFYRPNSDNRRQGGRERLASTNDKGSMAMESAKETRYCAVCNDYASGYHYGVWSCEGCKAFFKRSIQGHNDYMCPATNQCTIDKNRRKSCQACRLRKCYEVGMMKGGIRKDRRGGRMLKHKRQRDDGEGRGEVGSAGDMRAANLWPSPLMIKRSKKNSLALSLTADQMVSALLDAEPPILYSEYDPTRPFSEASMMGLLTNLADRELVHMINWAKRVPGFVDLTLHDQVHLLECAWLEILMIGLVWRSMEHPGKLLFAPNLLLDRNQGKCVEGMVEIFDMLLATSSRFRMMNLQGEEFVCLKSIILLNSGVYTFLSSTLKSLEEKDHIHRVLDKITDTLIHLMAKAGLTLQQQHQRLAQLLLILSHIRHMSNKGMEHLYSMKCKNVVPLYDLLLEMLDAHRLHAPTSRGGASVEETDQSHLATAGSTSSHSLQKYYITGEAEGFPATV
Sequence of X-box-binding protein 1 (Homo sapiens) (P17861 whole entry, looked up): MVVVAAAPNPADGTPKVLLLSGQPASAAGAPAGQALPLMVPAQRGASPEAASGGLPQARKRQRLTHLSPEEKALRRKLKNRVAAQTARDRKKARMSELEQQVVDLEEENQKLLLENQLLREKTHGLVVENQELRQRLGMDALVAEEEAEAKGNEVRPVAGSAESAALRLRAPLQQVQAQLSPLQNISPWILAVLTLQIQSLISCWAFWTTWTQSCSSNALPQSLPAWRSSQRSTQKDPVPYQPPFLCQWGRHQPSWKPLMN
Sequence of Signal transducer and activator of transcription 3 (Homo sapiens) (P40763 whole entry, looked up): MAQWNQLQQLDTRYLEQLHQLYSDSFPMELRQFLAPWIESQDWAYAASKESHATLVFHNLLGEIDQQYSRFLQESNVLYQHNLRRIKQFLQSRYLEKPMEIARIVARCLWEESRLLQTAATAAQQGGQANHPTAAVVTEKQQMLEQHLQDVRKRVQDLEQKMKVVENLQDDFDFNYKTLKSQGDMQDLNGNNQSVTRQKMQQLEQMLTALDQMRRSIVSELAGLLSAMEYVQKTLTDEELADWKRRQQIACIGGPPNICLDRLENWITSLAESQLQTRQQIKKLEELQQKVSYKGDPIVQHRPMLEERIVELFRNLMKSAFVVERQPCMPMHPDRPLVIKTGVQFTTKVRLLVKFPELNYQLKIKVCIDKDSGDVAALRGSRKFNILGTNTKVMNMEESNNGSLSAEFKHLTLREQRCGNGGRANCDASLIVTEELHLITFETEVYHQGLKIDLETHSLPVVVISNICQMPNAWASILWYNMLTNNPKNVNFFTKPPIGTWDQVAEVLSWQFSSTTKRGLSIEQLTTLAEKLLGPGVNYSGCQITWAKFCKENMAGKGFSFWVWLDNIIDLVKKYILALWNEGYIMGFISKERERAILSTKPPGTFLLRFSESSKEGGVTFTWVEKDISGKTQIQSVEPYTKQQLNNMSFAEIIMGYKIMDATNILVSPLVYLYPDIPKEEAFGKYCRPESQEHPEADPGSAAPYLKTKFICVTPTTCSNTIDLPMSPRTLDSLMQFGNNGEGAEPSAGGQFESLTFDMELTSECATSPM
Sequence of Transcription factor Sp1 (Homo sapiens) (P08047 whole entry, looked up): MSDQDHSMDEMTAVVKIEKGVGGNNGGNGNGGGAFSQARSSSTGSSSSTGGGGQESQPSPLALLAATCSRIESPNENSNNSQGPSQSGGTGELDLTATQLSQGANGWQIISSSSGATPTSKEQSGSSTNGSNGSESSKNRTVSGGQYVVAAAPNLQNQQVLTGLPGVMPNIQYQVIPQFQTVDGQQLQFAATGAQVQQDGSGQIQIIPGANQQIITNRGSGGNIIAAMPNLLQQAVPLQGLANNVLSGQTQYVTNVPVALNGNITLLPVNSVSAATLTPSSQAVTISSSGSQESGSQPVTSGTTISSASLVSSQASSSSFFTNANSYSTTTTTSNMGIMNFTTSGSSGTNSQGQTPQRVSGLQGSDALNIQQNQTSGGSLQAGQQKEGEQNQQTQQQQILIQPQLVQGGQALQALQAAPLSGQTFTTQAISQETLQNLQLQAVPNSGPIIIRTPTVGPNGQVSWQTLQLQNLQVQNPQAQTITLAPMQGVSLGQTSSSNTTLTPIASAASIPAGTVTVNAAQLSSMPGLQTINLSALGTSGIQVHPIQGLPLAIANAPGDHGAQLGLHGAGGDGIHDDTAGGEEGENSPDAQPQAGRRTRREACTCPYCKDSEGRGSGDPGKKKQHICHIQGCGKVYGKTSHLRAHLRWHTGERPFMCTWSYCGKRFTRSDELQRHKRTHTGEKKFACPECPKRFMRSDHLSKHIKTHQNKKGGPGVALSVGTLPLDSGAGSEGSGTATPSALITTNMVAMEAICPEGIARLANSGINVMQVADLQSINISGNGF
Sequence of Steroid hormone receptor ERR1 (Homo sapiens) (P11474 whole entry, looked up, the tested form may be a part): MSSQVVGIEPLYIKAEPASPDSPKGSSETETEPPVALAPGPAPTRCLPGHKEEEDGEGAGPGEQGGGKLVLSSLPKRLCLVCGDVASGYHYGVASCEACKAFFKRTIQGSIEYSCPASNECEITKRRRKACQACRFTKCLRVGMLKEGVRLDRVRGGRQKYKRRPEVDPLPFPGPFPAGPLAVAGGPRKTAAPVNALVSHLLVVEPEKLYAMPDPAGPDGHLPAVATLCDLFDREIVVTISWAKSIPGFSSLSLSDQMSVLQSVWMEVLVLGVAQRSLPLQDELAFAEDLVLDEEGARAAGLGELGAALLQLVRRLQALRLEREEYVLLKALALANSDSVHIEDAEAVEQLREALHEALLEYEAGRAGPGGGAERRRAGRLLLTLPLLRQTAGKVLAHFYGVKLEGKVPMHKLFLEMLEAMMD
Sequence of Nuclear receptor subfamily 1 group I member 3 (Homo sapiens) (Q14994 whole entry, looked up, the tested form may be a part): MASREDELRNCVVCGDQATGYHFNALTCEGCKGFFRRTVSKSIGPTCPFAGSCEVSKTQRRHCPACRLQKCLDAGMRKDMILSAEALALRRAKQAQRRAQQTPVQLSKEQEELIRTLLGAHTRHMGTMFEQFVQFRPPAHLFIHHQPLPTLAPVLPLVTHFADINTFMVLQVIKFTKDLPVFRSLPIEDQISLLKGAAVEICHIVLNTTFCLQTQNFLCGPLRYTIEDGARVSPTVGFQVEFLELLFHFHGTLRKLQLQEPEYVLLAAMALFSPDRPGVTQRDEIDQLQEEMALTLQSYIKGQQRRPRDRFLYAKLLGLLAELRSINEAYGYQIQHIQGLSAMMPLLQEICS
Sequence of Paired box protein Pax-6 (Homo sapiens) (P26367 whole entry, looked up): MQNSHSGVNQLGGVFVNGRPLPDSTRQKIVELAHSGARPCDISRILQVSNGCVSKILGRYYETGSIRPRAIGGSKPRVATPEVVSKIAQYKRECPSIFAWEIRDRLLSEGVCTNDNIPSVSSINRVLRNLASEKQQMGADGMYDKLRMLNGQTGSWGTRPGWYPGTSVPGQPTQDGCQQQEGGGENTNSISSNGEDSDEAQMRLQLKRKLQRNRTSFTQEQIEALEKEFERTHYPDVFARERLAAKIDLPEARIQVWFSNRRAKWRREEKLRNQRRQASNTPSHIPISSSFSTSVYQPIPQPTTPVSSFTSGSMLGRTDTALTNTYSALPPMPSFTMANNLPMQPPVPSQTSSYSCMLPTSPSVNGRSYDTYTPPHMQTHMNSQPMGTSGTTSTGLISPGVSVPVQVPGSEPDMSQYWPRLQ

As to `CCN(CC)c1ccc2c(c1)Oc1cc(N(CC)CC)ccc1C21OC(=O)c2ccccc21`, the result in test [1], in test [3], in [4], in test [5], in test [7] and in test [9] was inactive. The compound was called inactive in test [10], in test [12], in [13] and in [14]. In addition, the concentration at half-maximal activity (AC50) in test [2] is 1.04 µM (active); in test [6] it was 17.6 µM (active); in test [8], 50 µM (active); in test [11], 1.32 µM (active).

As for `OC(O)C(F)(F)C(F)(F)F`, the outcome in test [1], in test [15], in [2], in test [3], in test [4] and in test [5] was inactive. The outcome in test [6], in [7], in test [8], in test [9], in test [10] and in [11] was inactive. In addition, the outcome in [12], in test [16], in [13] and in test [14] was inactive.

With `COc1ccccc1C=O`, the outcome in test [1], in [2], in test [3], in [17], in [4] and in test [5] was inactive. The compound was called inactive in test [6], in test [7], in test [18], in test [8], in test [9] and in test [10]. In addition, the compound was classed as inactive in test [12], in test [13], in test [19] and in test [14].

For `CC(=O)CCC(C)C`, the result in [1], in [3], in test [17], in test [4], in [5] and in test [6] was inactive. Moreover, the call in [7], in test [18], in test [8], in test [9], in test [10] and in test [20] was inactive. Besides, the call in test [12], in test [13] and in test [19] was inactive. In addition, in test [2], the AC50 is 52.9 µM (active).

As to `Cc1cc(=O)[nH]c(C(C)C)n1`, the outcome in test [1], in [2], in [3], in [4], in test [5] and in [6] was inactive. The outcome in test [7], in test [18], in test [9], in test [10], in [11] and in test [20] was inactive. Moreover, the call in test [16], in test [13] and in test [14] was inactive.

Take `C=CC(=O)OCC(F)(F)C(F)(F)C(F)(F)COC(=O)C=C`: the result in test [1], in test [2], in test [3], in test [17], in [6] and in [7] was inactive. Moreover, the outcome in test [9], in test [10], in [12] and in test [13] was inactive. In addition, the AC50 was 29.1 µM (active) in test [4], 26.4 µM (active) in test [5], 19.8 µM (active) in test [8] and 20.7 µM (active) in test [11].

As for `CCC(Cc1c(I)cc(I)c(N)c1I)C(=O)O` (stereo not given), the result in [1], in test [7], in [18], in test [9], in [10] and in test [11] was inactive. For the same compound, in test [13], the compound was classed as inactive. Also, the AC50 in test [2] was 151 µM (active); in test [3], 39.7 µM (active); in test [4], 137 µM (active); in test [5], 88.5 µM (active); in [6], 24.1 µM (active); in test [8], 55.5 µM (active). Further, the concentration at half-maximal activity (AC50) in test [12] is 4.99 µM (active).
